Test results reported in PubChem BioAssay.
Calls of active or inactive are those of the source.

Legend:
[1] = compounds binding Alexa647 anti-His antibody – biochemical, small-molecule microarray, 635 nm fluorescence, artefact control for SMM control protein annotation, primary screen (AID 1128); settings: higher = more signal;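 also: score merges feature fluorescence with signal-to-noise for each printed compound spot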
[2] = system: Human papillomavirus type 1a E7 protein (residues 1-88); assay: HPV1a E7 small-molecule binders, primary screen, biochemical, small-molecule microarray, residues 1-88, 635 nm (AID 1129); settings: small-molecule microarray binding, fluorescence 635 nm; higher = more signal
[3] = biological target: Focal adhesion kinase 1 (Homo sapiens) (UniProt Q05397); assay: PTK2 protein binding on printed compound slides – biochemical, small-molecule microarray, 635/667 nm fluorescence, BSA, DTT, primary screen (AID 1130); settings: 635 nm fluorescence, higher = more signal;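 also: composite of spot emission at 667 nm and signal to noise over triplicate slides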
Chain of Focal adhesion kinase 1 (Homo sapiens) (Q05397 whole entry, looked up): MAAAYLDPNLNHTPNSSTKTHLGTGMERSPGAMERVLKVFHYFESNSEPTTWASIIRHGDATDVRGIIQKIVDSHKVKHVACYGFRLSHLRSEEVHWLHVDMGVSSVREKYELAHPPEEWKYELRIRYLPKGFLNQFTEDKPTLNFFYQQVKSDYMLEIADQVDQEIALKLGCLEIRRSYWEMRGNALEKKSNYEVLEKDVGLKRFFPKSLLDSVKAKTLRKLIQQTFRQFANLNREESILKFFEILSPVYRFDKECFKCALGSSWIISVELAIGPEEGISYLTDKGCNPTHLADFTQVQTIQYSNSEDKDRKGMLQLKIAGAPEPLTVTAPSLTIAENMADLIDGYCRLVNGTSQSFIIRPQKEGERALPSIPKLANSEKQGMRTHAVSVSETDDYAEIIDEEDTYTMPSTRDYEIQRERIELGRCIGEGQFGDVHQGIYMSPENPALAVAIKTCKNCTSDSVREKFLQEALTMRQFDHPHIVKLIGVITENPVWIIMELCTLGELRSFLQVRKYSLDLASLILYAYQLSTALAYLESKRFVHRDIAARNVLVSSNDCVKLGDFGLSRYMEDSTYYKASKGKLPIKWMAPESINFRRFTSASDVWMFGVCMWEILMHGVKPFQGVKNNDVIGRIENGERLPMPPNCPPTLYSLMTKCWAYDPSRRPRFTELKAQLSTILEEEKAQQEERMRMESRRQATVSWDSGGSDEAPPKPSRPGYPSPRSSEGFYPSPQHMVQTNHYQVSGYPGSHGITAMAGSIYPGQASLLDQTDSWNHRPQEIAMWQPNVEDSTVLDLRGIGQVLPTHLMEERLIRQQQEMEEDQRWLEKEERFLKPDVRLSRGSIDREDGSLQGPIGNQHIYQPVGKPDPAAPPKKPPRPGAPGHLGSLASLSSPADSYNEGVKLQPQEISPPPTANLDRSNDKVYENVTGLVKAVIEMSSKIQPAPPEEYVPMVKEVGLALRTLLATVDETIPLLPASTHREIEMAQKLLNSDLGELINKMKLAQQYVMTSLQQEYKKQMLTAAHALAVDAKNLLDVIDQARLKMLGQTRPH

[4] = system: Fibrinogen (Alexa647-labelled); assay: Alexa647-fibrinogen binding to printed small molecules – biochemical, small-molecule microarray, 635/667 nm fluorescence, artefact control for SMM control-protein annotation, profiling panel (AID 1131); settings: fibrinogen-A647 binding fluorescence, higher = more signal;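 also: z-score merges 667 nm fluorescence with per-spot signal-to-noise over triplicate slides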
[5] = biological target: Follistatin (Homo sapiens) (UniProt P19883); assay: FST protein binding to printed compounds – biochemical, small-molecule microarray, 635/667 nm fluorescence, primary screen (AID 1132); settings: 635 nm fluorescence, higher = more signal
Chain of Follistatin (Homo sapiens) (P19883 whole entry, looked up): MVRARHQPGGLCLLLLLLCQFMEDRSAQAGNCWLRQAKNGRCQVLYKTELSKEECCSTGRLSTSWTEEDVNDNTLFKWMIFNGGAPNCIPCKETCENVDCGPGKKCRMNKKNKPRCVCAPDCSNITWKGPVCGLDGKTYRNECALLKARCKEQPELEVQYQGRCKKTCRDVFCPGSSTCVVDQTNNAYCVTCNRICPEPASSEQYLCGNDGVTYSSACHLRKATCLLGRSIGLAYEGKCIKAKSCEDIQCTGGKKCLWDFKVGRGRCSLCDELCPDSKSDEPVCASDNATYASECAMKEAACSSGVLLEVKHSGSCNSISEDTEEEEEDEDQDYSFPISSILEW

[6] = biological target: Fibroblast growth factor 2 (Homo sapiens) (UniProt P09038); assay: basic fibroblast growth factor binding to printed compounds – biochemical, small-molecule microarray, 635/667 nm fluorescence, primary screen (AID 1133); settings: FGF2, fluorescence 635/667, higher = more signal
Chain of Fibroblast growth factor 2 (Homo sapiens) (P09038 whole entry, looked up): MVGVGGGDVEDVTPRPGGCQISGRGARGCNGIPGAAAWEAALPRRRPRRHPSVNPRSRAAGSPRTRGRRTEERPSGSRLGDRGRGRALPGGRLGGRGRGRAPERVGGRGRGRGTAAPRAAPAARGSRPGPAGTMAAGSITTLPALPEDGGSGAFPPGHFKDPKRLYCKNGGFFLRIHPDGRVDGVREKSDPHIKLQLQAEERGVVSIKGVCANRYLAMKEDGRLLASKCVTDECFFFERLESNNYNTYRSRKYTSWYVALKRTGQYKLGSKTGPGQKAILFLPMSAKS

[7] = JC-1 mitochondrial potential readout, lung cancer cells – cell-based, A549, JC-1 fluorescence, basal, 24 h, 100 nL, profiling panel (AID 1138); settings: higher = more signal;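 also: A549 lung adenocarcinoma cells under basal conditions with no added stimulus; test concentration not given here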
Lefty1 = Lefty1 protein binding to printed compounds – biochemical, small-molecule microarray, 635/667 nm fluorescence, primary screen (AID 1139); settings: fluorescence 635/667, higher = more signal
[8] = system: wheat germ agglutinin (Triticum aestivum), Alexa647-labelled; assay: Alexa647-WGA lectin binding to printed small molecules – biochemical, small-molecule microarray, 635/667 nm fluorescence, artefact control for SMM control-protein annotation, profiling panel (AID 1140); settings: WGA-A647 binding, 635 nm fluorescence, higher = more signal;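 also: score merges 667 nm feature emission with signal to noise over triplicate slides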
[9] = biological target: Luciferin 4-monooxygenase (Photinus pyralis) (UniProt P08659); assay: inhibition of purified Photinus pyralis luciferase – biochemical, luminescence, purified enzyme, 2006 set, primary screen (AID 1141); settings: purified firefly luciferase, SteadyGlo luminescence, 30 min; higher = more signal, called active from +8 up or from −8 down;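 also: cell-free assay with purified firefly luciferase at 100 ng per well in PBS; test concentration not given here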
Chain of Luciferin 4-monooxygenase (Photinus pyralis) (P08659 whole entry, looked up): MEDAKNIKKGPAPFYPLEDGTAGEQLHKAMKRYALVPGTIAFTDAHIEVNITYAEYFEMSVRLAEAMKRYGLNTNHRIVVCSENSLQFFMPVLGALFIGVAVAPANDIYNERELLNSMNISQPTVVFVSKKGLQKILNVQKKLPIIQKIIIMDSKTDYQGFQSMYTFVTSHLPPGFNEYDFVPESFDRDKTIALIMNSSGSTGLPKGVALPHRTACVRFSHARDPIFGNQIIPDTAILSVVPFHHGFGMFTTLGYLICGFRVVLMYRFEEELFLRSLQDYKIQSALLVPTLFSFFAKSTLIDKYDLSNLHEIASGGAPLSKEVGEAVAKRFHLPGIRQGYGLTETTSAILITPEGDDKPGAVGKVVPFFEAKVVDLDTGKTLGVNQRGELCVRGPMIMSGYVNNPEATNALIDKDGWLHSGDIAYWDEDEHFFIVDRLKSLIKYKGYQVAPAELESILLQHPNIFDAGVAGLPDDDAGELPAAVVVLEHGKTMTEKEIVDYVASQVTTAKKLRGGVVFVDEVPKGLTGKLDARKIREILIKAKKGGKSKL

Compound	composite z-score [1]	composite z-score [2]	composite z-score [3]	composite z-score [4]	composite z-score [5]	composite z-score [6]	z-score [7]	composite z-score (Lefty1)	composite z-score [8]	z-score [9]
COc1ccc(C#Cc2ccc3c(c2)[C@]2(C(=O)N3)[C@H](c3ccccc3OCCO)N3[C@H](c4ccccc4)[C@H](c4ccccc4)OC(=O)[C@H]3[C@@H]2C(=O)O)cc1	1.61	1.22	0.191	0.951	0.694	0.314	-2.59	1.15	1.28	-3.9 (inactive)
[N-]=[N+]=NCc1ccccc1[C@@H]1OC(c2ccc(OCCCO)cc2)=N[C@]1(CCS(=O)(=O)c1ccccc1)C(=O)NCc1ccccc1	1.82	1.21	0.878	0.964	1.47	1.37	-0.338	1.49	1.27	-0.375 (inactive)
O=C1c2ccccc2[C@@]2(Cc3ccccc3N(CCN3CCOCC3)C2=O)[C@H](c2ccc(CO)cc2)N1Cc1ccccc1	-0.784	-0.689	0.352	-0.523	0.0312	-0.253	0.202	-0.0729	-0.304	1.01 (inactive)
CCCCCC1=C2CNC(CCC)(C(=O)OC)C=C2C(C)C1=O (stereo not given)	-0.252	0.859	0.682	-0.288	-0.249	0.0833	0.424	-0.444	-0.0925	0.443 (inactive)
C=CCOC(=O)[C@H]1[C@@H]2C(=O)O[C@@H](c3ccccc3)[C@@H](c3ccccc3)N2[C@@H](c2ccc(OCCOC(=O)[C@H]3C[C@H]4C(=O)N[C@@H](CC(C)C)C(=O)N4[C@H]3c3ccc(O)cc3)cc2)[C@]12C(=O)Nc1ccc(I)cc12	0.756	0.937	0.798	0.839	1.19	1.55	-1.29	1.54	0.739	-2.02 (inactive)
C=CCOC(=O)[C@@H]1[C@H]2C(=O)O[C@H](c3ccccc3)[C@H](c3ccccc3)N2[C@H](c2ccc(OCCOC(=O)[C@@H]3C[C@@H]4C(=O)N[C@@H](CCCCN(C)C)C(=O)N4[C@@H]3c3ccc(O)cc3)cc2)[C@@]12C(=O)Nc1ccc(I)cc12	1.13	0.799	0.338	0.177	1.2	1.34	-1.78	0.844	0.542	-2.62 (inactive)
CCCC[C@H]1OB(O)C[C@H]2C1=C(COc1ccccc1)C[C@H]1C(=O)N(C)C(=O)[C@H]12	-0.0391	0.0417	-0.281	-0.0052	1.24	0.473	0.284	0.576	0.0686	-0.718 (inactive)
COCCOC(=O)N1C(=O)[C@@]2(c3cc(C#Cc4ccc(OC)cc4)ccc31)[C@H](C(N)=O)[C@H]1C(=O)O[C@H](c3ccccc3)[C@H](c3ccccc3)N1[C@@H]2c1ccccc1OCCO	2.24	1.21	0.861	1	1.3	1.42	-1.47	1.58	0.901	0.0449 (inactive)
O=C1C2C=CC(C(O)C3CCCCC3)N(Nc3ccc([N+](=O)[O-])cc3)C2C(=O)N1c1ccccc1 (stereo not given)	3.32	1.21	0.539	0.959	-0.647	-1.58	-1.72	-0.153	0.823	0.618 (inactive)
O=C1C2C=CC(C(O)C(c3ccccc3)c3ccccc3)N(n3cnnc3)C2C(=O)N1Cc1ccccc1 (stereo not given)	0.305	1.21	0.638	0.977	0.552	1.54	-0.806	0.0063	0.131	1.01 (inactive)
COCCCNC(=O)[C@@]1(Cc2ccccc2)N=C(c2ccc(OCCCO)cc2)O[C@H]1c1ccccc1	3.17	1.26	0.102	0.959	0.448	0.706	0.26	-0.559	1.11	-0.391 (inactive)
O=C1OCC=C[C@H]2OC34C=CCN(c5ccc6ccccc6c5)C(=O)[C@H]3N(CCCCCCO)C(=O)[C@@H]4[C@@H]12 (stereo not given in full)	2.67	-0.593	0.806	-0.9	-1.18	-0.595	1.16	-0.732	-0.434	-0.875 (inactive)
CC(C)(C)OC(=O)CC[C@]1(C(=O)O)N=C(c2ccc(OCCCO)cc2)O[C@H]1c1ccccc1N=[N+]=[N-]	1.95	0.815	0.238	0.882	0.891	0.0606	-0.974	-0.811	0.963	-10.5 (active)
CC[C@@H]1C=C(C(=O)O)[C@H](c2ccco2)N1S(=O)(=O)c1ccc(C)cc1	0.2	-0.522	1.32	-1.13	1	-0.152	-1.09	-0.165	0.839	1.09 (inactive)
O=C1O[C@H](c2ccccc2)[C@H](c2ccccc2)N2[C@H]1[C@@H](C(=O)O)[C@]1(C(=O)Nc3ccc(C#CCCO)cc31)[C@H]2c1ccc(O)cc1	0.0887	0.0227	0.724	-0.862	0.771	-0.317	1.07	-0.279	0.349	-1.72 (inactive)
CCOC(=O)C1=CCC(c2ccc(C)cc2)N(S(=O)(=O)c2ccc(C)cc2)C1 (stereo not given)	0.403	0.939	0.335	0.258	0.523	-0.279	2.06	0.288	0.396	1.47 (inactive)

Compound	composite z-score [1]	composite z-score [2]	composite z-score [3]	composite z-score [4]	composite z-score [5]	composite z-score [6]	z-score [7]	composite z-score (Lefty1)	composite z-score [8]	z-score [9]
C=C(C)C1C(=C)CN([C@H](CO)c2ccccc2)C1=O (stereo not given in full)	0.0639	-0.534	-0.521	-0.0803	0.189	-0.158	-0.647	0.587	-0.187	1.01 (inactive)
COc1ccc(CCNC(=O)[C@@]2(C)c3ccccc3C(=O)N(Cc3cc(F)cc(C(F)(F)F)c3)[C@H]2c2ccc(CO)cc2)cc1	0.421	0.682	0.212	0.0066	0.179	0.132	-0.233	-0.953	0.606	-0.947 (inactive)
NCCCCCNC(=O)[C@@H]1C[C@@H]2C(=O)NCC(=O)N2[C@@H]1c1ccc(O)cc1	2.18	1.19	0.0992	0.948	1.51	1.79	1.41	1.76	0.891	-1.11 (inactive)
CC1CC/C=C\[C@H]2OC34C=CCN(C(C)(C)C)C(=O)[C@H]3N(CCCCCCO)C(=O)[C@@H]4C2C(=O)O1 (stereo not given in full)	1.65	-0.572	-0.61	-0.988	-0.49	-0.635	0.699	-0.349	-0.872	-0.939 (inactive)
[N-]=[N+]=NCc1ccccc1C[C@]1(C(=O)NCC(O)CO)N=C(c2ccc(OCCCO)cc2)O[C@H]1c1ccccc1 (stereo not given in full)	0.375	-0.116	-0.294	-0.231	0.263	-0.476	-0.077	-1.5	0.228	-0.263 (inactive)
O=C1c2ccccc2[C@@]2(Cc3ccccc3N(CC(F)(F)F)C2=O)[C@H](c2ccc(CO)cc2)N1Cc1ccccc1Cl	0.181	-0.265	-0.121	-0.134	1.12	0.652	-0.000595	0.667	-0.518	-0.496 (inactive)
C=CC[C@]1(C(=O)NCCCOC)N=C(c2ccc(OCCCO)cc2)O[C@H]1c1ccccc1N=[N+]=[N-]	2.54	1.22	0.143	0.967	1.26	1.28	0.688	-0.397	0.542	-8.19 (active)
Cc1ccc(S[C@]2(C(=O)NCC(F)(F)F)CC(=O)N(C(C)C)[C@@H]2c2ccc(CO)cc2I)cc1	-1.45	-0.68	-0.188	-1.11	-0.366	0.0888	0.758	-1.13	-0.86	-1.01 (inactive)
CC(CO)N1C(=O)[C@@H]2C3C(=O)OCCC/C=C\[C@H]3OC23C=CCN(c2ccc4ccccc4c2)C(=O)[C@@H]13 (stereo not given in full)	0.339	-0.351	-0.363	0.167	-0.382	-0.865	0.45	-0.632	0.0312	-0.846 (inactive)
COc1ccc([C@H]2OC[C@@H]3CC4(CC=CC4)C(=O)N32)cc1	-0.648	0.828	0.282	-0.163	1.4	0.848	-0.661	1.35	-0.284	-0.573 (inactive)
COC(=O)[C@@]1(Cc2ccccc2)[C@H]2c3cc(C(=O)N4CCCC4)n(Cc4nc5ccccc5[nH]4)c3C[C@H]2CN1C(=O)c1ccccc1	2.51	1.24	1.22	0.656	1.11	-0.297	1.05	-0.931	0.726	1.5 (inactive)
O=C1OCCC/C=C\[C@H]2OC34C=CCN(Cn5nnc6ccccc65)C(=O)[C@H]3N(CCO)C(=O)[C@@H]4C12 (stereo not given in full)	0.893	-0.318	-0.344	-1.27	-0.481	-1.36	-0.438	-0.368	0.556	1.27 (inactive)
CN1C(=O)C2C=CC(C(O)C3CC=CCC3)N(NC(=O)OC(C)(C)C)C2C1=O (stereo not given)	0.561	0.889	0.465	-0.0919	1.25	0.124	-0.0347	0.717	1.32	-0.71 (inactive)
COCCOC(=O)N1C(=O)[C@@]2(c3cc(C#CCCO)ccc31)[C@H](C(=O)N1CCc3cc(OC)c(OC)cc3C1)[C@H]1C(=O)O[C@H](c3ccccc3)[C@H](c3ccccc3)N1[C@@H]2c1ccc(O)cc1	1.89	1.22	0.831	0.904	0.949	0.622	0.188	0.791	0.393	-0.407 (inactive)
CO[C@H]1O[C@H](CO)[C@@H](OC(=O)Nc2ccc(Br)cc2)[C@H](OC(=O)c2cc3ccccc3[nH]2)[C@H]1OC(=O)c1cc2ccccc2[nH]1	1.69	1.14	0.468	0.967	0.729	0.355	-1.07	0.311	0.723	-1.75 (inactive)
CC(C)(C)OC(=O)CC[C@@]12N=C(c3ccc(OCCCO)cc3)O[C@@H]1c1ccccc1N(CCS(=O)(=O)c1ccccc1)C2=O	2.03	1.19	0.412	0.129	1.3	0.109	0.84	0.644	0.653	-7.46 (inactive)
